# Laboratory results as given in ChEMBL document CHEMBL4513216, “Probing the Open Global Health Chemical Diversity Library for Multistage-Active Starting Points for Next-Generation Antimalarials” (ACS Infect Dis, 2020).
# About 2,700 (4%) of roughly 68,000 compounds showed an effect of 50% or more. The sample holds strong results, similar compounds and a random draw of the others, so the mix is not that of the screen.
# Tested on: Plasmodium berghei
# Test: Screen against P. berghei liver stage (PbLuc), transformed with Luciferase, at 2uM
# Type: functional, HepG2
# Conditions: tested at 2 uM
row,SMILES,INHIBITION [%]
1,CN(Cc1ccco1)[C@@H]1CN(Cc2cccnc2)C[C@@H]2CCCO[C@@H]21,29.36
2,Cc1c(C(C)NC(=O)Nc2ccc(F)cc2F)cnn1C (stereo not given),-41.11
3,CCCn1nccc1NC(=O)CN1CCn2c(nnc2C2CC2)C1,9.36
4,CCN(Cc1ccccc1)c1ncnc2c(C)nn(CC)c12,-4.77
5,Cn1cc(Br)c(=O)c(NS(=O)(=O)c2ccc(Cl)cc2)c1,4.67
6,Cc1nc(N2C[C@H]3CNC[C@H]3C2)c2sccc2n1,50.98
7,Cn1ccnc1CN1C[C@H]2CN(S(=O)(=O)c3ccccc3)CCN2C1=O,15.02
8,CC(C)CNc1nccc(-c2cnc3sc(Cl)cn3c2=O)n1,-24.85
9,Cc1cccc(CNC[C@H]2Cn3ccnc3CO2)n1,9.42
10,O=C(NCc1ccc(Br)c(F)c1)Nc1cn[nH]c1,2.31
11,Cc1ccsc1CN(C)CCc1scnc1C,57.75
12,O=C(CCC(=O)NCc1cccc(Br)c1)NCCN1CCCC1,-64.94
13,CC1(C)CCN(S(=O)(=O)N2CCCC(c3cccc(C(=O)O)c3)C2)CC1 (stereo not given),19.04
14,Cc1cc2n(n1)CC(CNCc1cc(C)on1)CN2 (stereo not given),57
15,C=C(C)COc1ccccc1C(=O)NCCCc1nnn[nH]1,-24.7
16,Cc1ccc(-c2nc(CN3CCC(C(=O)N(C)C)CC3)cs2)o1,27.91
17,Cc1ccc2[nH]c(CN(C)c3cc(CN)nc(C)n3)nc2c1,60.18
18,O=C(C1CC1)N1CC2(CCNCC2)C1,60.6
19,CCN(CC)S(=O)(=O)N(CC)Cc1ccc2c(c1)OCCO2,-3.05
20,CCN(CC)CCCC(C)NC(=O)c1ccccc1-n1cccn1 (stereo not given),19.33
21,CCN(C)C[C@@H]1CN(Cc2cccc(Cl)c2)C[C@@H]1CO,38.97
22,COc1ccc(-c2noc([C@@H]3C[C@@H](O)CN3C3CCOCC3)n2)cc1,38.62
23,Cc1nc(NC(=O)c2c(-n3cnnn3)sc3c2CCC3)sc1C,10.71
24,CC(C)c1noc(CS(=O)(=O)CC(=O)NCc2cccs2)n1,20.74
25,O=C(CO)N1CCCC2(CCN(c3ccsc3)C2=O)C1 (stereo not given),55.21
26,COCC1CN(Cc2ccc(C)o2)Cc2cnn(CC3CCOCC3)c21 (stereo not given),-24.39
27,COc1ccccc1C1Cn2ccnc2CN1Cc1c[nH]nc1C (stereo not given),-67.25
28,Cc1cnn(CC(C)NCc2ccccc2OCc2cccnc2)c1 (stereo not given),50.05

row,SMILES,INHIBITION [%]
1,CCn1c(CC2CCN(S(=O)(=O)Cc3ccccc3)CC2)nn(C)c1=O,22.09
2,CCCc1nc(C)cc(NCc2ccc(S(N)(=O)=O)cc2)n1,-16
3,CN(CCn1nc2ccccn2c1=O)CC(=O)N1CCCC1,17.19
4,COc1ccc(CC2CN(C(=O)c3coc(C)n3)CCO2)cc1 (stereo not given),-10.03
5,CC(C)C(=O)NCc1cccc(N2CCCCC2=O)c1,-8.7
6,Cc1noc(COCC(=O)N2CCCC(c3nccs3)C2)n1 (stereo not given),-7.96
7,CCOCC1c2c(cnn2CC2CC2)CCN1Cc1nccs1 (stereo not given),26.64
8,COCCN1C[C@@H]2[C@@H](OC)CCN(C(=O)Cc3ccccc3)[C@@H]2C1,55.44
9,O=S1(=O)C[C@@H]2[C@H](C1)N(Cc1cccc(O)c1)CCN2CC1CC1,59.94
10,CNC(=O)CCN(C)c1nc(-c2ccncc2)nc2c1CCNC2,24.54
11,CCCNC(=O)CN1CCN(Cc2csc(C(C)(C)C)n2)CC1,22.1
12,O=C(CCOc1ccc(F)cc1)N1CCCC1Cn1cccn1 (stereo not given),70.27
13,CCN(CCn1cccn1)Cc1nc(-c2cccs2)oc1C,-9.1
14,CCNc1cc2c(nn1)CCN(C(=O)C1Cc3ccccc3S1)C2 (stereo not given),27.6
15,CCc1nnc2n1CCN(C=C1NN=C(c3occc3C)O1)C2,-27.57
16,Cc1cc2c(o1)CC(C)(C)CC2NC(=O)CNC(=O)C1CC1 (stereo not given),-22.24
17,O=C1NC2(CCN(Cc3ccc(F)cc3)CC2)CC1c1ccncc1 (stereo not given),-26.22
18,Cc1[nH]ccc1C(=O)N(C)C1CC(=O)N(Cc2ccccc2)C1=O (stereo not given),30.59
19,NC(=O)c1cccc(CN2CCc3c(ncn3C3CC3)C2)c1,11.95
20,COCC(=O)N1CCC(c2cc3ncccc3c(O)n2)CC1,19.89
21,COc1ccccc1C1(CNc2ccc(C(=O)N(C)C)cn2)CC1,50.61
22,CNC(=O)c1csc(-c2cccnc2)n1,30.63
23,Cc1cnc(CNC(=O)[C@@]23CCO[C@@H]2CCN(C2CCCC2)C3)cn1,-7.71
24,CC(C)c1ccc(S(=O)(=O)N2CCCC3(CCCN3S(C)(=O)=O)C2)cc1 (stereo not given),42.62
25,CCn1nc(C)c2nc(C(C)C)nc(NCCCn3cccn3)c21,-25.67
26,CC(C(=O)N1CCN(Cc2ccc3c(c2)OCO3)CC1)n1ccnc1 (stereo not given),17.98
27,C=c1ccoc1=C1NN=C(CNCCn2cc(C)cn2)O1,32.63
